Dicer processing: inhibitors of human Dicer processing of pre-microRNA. AID 1347074. z-score at 25 µM. 47,000 tested, 6% active. cat-ELCCA pre-miR-21 Dicer processing, chemiluminescence; active compounds read high. Q9UPY3; in the data active = z-score above about 3, passing the limit was not always enough;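 also: higher signal means more uncleaved substrate so more Dicer inhibition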
A number is an active result; - = inactive. This excerpt belongs to a sample that is enriched for hits.

SMILES	Dicer processing
CC1CC(C)CN(C(=O)C2c3ccccc3Oc3ccccc32)C1 (configuration not stated)	-
Cc1cc(F)ccc1S(=O)(=O)N(C(=O)c1ccncc1)c1ccc2oc(=O)sc2c1	6.54
CC(=O)Oc1nc(-c2ccc(C(C)(C)C)cc2)n(-c2ccccc2)n1	-
O=c1c2c3c(sc2[nH]c(=S)n1-c1ccc(Cl)cc1Cl)CCCC3	-
CCOC(=S)Nc1cccc2ccccc12	-
Fc1ccc(Nc2nc(-c3ccc(F)c(F)c3)cs2)c(F)c1	60
CCOc1nc(-c2ccccc2)ccc1-c1noc(C)n1	-
Cc1ccc(C)c(NS(=O)(=O)c2cccc3cccnc23)c1	-
Nc1ccc(O)c(C(=O)O)c1	-
CCCCCOC(=O)CN1C(=O)C2C3c4ccccc4C(c4ccccc43)C2C1=O (configuration not stated)	-
N#Cc1cccnc1N1CCN(C(=O)Nc2ccccc2)CC1	-
N#CCCN(CCc1ccccn1)C(=O)Nc1ccccc1	-
Clc1ccc(C2=NN3COc4ccccc4C3C2)cc1 (configuration not stated)	-
Cc1ccc(CC2CC(=O)N(c3ccncc3)C2=O)cc1 (configuration not stated)	-
CCOC(=O)c1sc(SC(C)C)c(C#N)c1-c1ccc(Cl)cc1	5
N#CC1=C(N)OC2=C(CCC/C2=C\c2ccccc2)C1c1ccccc1 (configuration not stated)	-
CSc1nc(N)n(-c2c(Cl)cc(Cl)cc2Cl)n1	-
c1ccc(N2CCN(c3nc4ccccc4[nH]3)CC2)nc1	3.5
Cc1n[nH]c(C)c1Sc1ccc(C(F)(F)F)cn1	-
COCCOC(=O)Cn1nnc2sc3c(c2c1=O)CCC(C)C3 (configuration not stated)	-
C/C(=N\OC(=O)c1ccc(Cl)cc1)c1ccn(S(=O)(=O)c2ccccc2)c1	-
COc1cccc(C2Nc3c(C)cc(C)cc3-c3cc(C)nn32)c1OC (configuration not stated)	4.9
Cc1ccc2oc(-c3cc(N)ccc3Cl)nc2c1	-
COC(=O)c1sc(N(C)C)c(C#N)c1-c1ccccc1	-
CSC(/N=C/N(C)C)=N/N=C/c1c(Cl)cccc1Cl	-
SMILES	Dicer processing
COc1cc(/C=N/NC(=O)c2oc3nc(-c4ccccc4)cc(C)c3c2N)ccc1O	-
O=S(=O)(N/N=C/c1ccc(O)cc1O)c1cc(C(F)(F)F)cc(C(F)(F)F)c1	-
COc1ccccc1OCCSc1nc2ncnc(N)c2[nH]1	-
O=C1C(=O)N(CCCN2CCOCC2)C(c2ccc(Cl)cc2)/C1=C(\O)c1ccc(F)cc1 (configuration not stated)	-
CC(c1ccccc1)c1nnc(N)s1 (configuration not stated)	-
O=C(O)c1ccccc1N1C(=O)C2C3c4ccccc4C(c4ccccc43)C2C1=O (configuration not stated)	4.62
CCOC(=O)C(NC(=O)CC)(Nc1ccc(C)cc1)C(F)(F)F (configuration not stated)	-
O=C(O)CSCC(=O)Nc1nc(-c2ccc(F)c(F)c2)cs1	-
c1cncc(-c2nc3ccccc3s2)c1	5.61
NCCCC(=O)N1c2ccccc2Sc2ccccc21	5.5
Cc1ccc(N2C(=O)C3C4c5ccccc5C(CO)(c5ccccc54)C3C2=O)c(Br)c1 (configuration not stated)	-
CCOC(=O)c1c(CN(C)CCO)n(C)c2cc(Br)c(OC(C)=O)cc12	-
CSc1ccc(/C=N/Nc2ccc(Cl)cc2Cl)s1	-
CCN1C(=O)C2(/C(=C(/O)c3ccc(OC)cc3)C(=O)C(=O)N2CCN(C)C)c2ccccc21 (configuration not stated)	4.29
Cc1ccc(Nc2cc(C)nc3ccc(C)cc23)cc1	-
CN(C)c1ccc(C2Nc3ccccc3NC3=C2C(=O)CC(c2cccs2)C3)cc1 (configuration not stated)	-
COCn1c(COc2ccc3ccccc3c2)nc2ccccc21	-
CCOC(=O)c1c(C)oc(C)c1S(N)(=O)=O	-
COc1cccc(C2c3c(oc4ccccc4c3=O)C(=O)N2c2ccccn2)c1 (configuration not stated)	-
CC(C)(C)c1ccc(-c2nc(OS(=O)(=O)c3ccc(Cl)cc3)nn2-c2ccccc2)cc1	-
Cc1noc(N2C(=O)C3C4C=CC(C4)C3C2=O)c1C (configuration not stated)	-
COc1ccc(Cc2nc3c4c5c(sc4ncn3n2)C(C)(C)NC(C)(C)C5)cc1	-
O=C(Nc1ccc(OC(F)(F)F)cc1)N1CCN(c2ccc([N+](=O)[O-])cn2)CC1	-
O=c1oc2ccccc2n1Cc1cccc(Cl)c1	-
O=C1c2ccccc2-c2n[nH]c(=O)c3ccc(N4CCCC4)c1c23	-
SMILES	Dicer processing
CC(=O)c1ccc(N2CC(C)OC(C)C2)c(N)c1 (configuration not stated)	-
C=CCN1C(=O)/C(=C\c2ccc(OCc3ccccc3)cc2)N=C1c1ccccc1	-
O=C(NCc1cccnc1)c1nn2c(C(F)(F)F)cc(-c3ccc(F)cc3)nc2c1Cl	3.1
CCOC(=O)c1cnn2c1nc(Nc1cc(C)ccc1OC)c1ccccc12	-
CSC(=CC(=O)c1ccccc1F)SC	-
COC(=O)c1sc(N2C(=O)C(O)=C(C(=O)c3cccs3)C2c2ccc(F)cc2)nc1C (configuration not stated)	-
O=C1N=C(c2ccccc2)C(c2ccccc2)N1 (configuration not stated)	-
CS(=O)(=O)c1ccc2nc(NC(=O)c3cc4ccccc4o3)sc2c1	4.2
O=C(CSc1ncccn1)c1ccc(O)c(O)c1	4.2
O=C(O)CNC(=O)OCC1c2ccccc2-c2ccccc21	-
Cc1cc(/C=C2\N=COC2=O)ccc1C(F)(F)F	4.1

From PubChem
